In all, about 220,000 compounds went through this assay and about 2,000 (0.91%) were called active. Not shown: some 2% with an inconclusive outcome. A selection follows. Entries with a potency or affinity are not part of this list. Unmarked numbers belong to inactive results. Cut-off read from the data, not from the text of the source: inconclusive = inhibition above about 80% without an active follow-up result; inactive = below that; test concentration not stated here.
Experiment: M. tuberculosis H37Rv growth inhibitors, H37Rv strain (AID 1626);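 note: bacteria incubated seven days before Alamar blue readout; 0% = bacteria only wells and 100% = bacteria with antibiotic wells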
Settings: active compounds read high, concentration not given here

SMILES | inhibition [%]
CN(CC(=O)Nc1ccccn1)S(=O)(=O)c1ccc(Cl)cc1 | -2.26
CN(C)/C=C1\N=C(c2ccccc2)OC1=O | 8.41
CC(=O)Oc1ccc2c(=O)c(Oc3ccccc3)c(C)oc2c1OC(C)=O | -17.4
COc1ccc(-c2[nH]ncc2CNC(C)Cc2cccc(C)n2)cc1F (configuration not stated) | 0.91
COc1ccc(CNC(=O)[C@@H]2CC=C[C@@H]3CCN(Cc4ccc(Cl)c(Cl)c4)C(=O)[C@@H]32)cc1 | 6.56
Cc1ccc(CCN2CC(C(=O)NCCCN(C)Cc3ccccc3)CC2=O)cc1 (configuration not stated) | 2.65
CCOc1ccc(CCN2C(=O)C(=O)N([C@H](CCCN(C)Cc3ccccc3)CNCc3ccccc3)C[C@@H]2C(C)C)cc1 | -12.7
O=C1NC[C@H](c2ccccc2)N(CCc2cccc(F)c2)C1=O | -4.05
Cc1cc(C)nc(NS(=O)(=O)c2ccc(NC(=O)c3ccco3)cc2)n1 | 3.55
O=C(Nc1ccc(Cl)cc1)OCc1cn(-c2ccc(Cl)cc2)nn1 | -0.6
O=C(CCN1CCCCC1)N/N=C/c1c[nH]c2ccccc12 | -4.97
Cc1ccc(C)c(N(C(=O)CS(=O)CC(=O)Nc2ccc3c(c2)OCO3)C(C)C(=O)NC2CCCC2)c1 (configuration not stated) | -13.4
CC1(C)CC(=O)C(C=Nc2ccc(N)cc2)=C(O)C1 | 0.045
CC1(C)CC(=O)C(C=Nc2ccc(O)cc2)=C(O)C1 | 1.61
COCCNC(=O)CSc1c2c(nc3ccc(Cl)cc13)CCCC2 | 0.54
O=C(O)c1c2c(nc3ccc(Cl)cc13)CCC2 | -3.42
Oc1ccc(-n2cnnn2)cc1 | -8.59
Cc1cc(N)n2ncc(-c3ccccc3)c2n1 | 8.61
Cc1nccn1-c1cc(C(C)(C)C)nc2c(-c3ccccc3)cnn12 | 2.7
CC(=O)Nc1ccc(Nc2cc(C)nc3c(-c4ccccc4)cnn23)cc1 | 72.8
Cc1cc(NCCN2CCOCC2)n2ncc(-c3ccccc3)c2n1 | 8.29
CCc1nccn1-c1cc(C(C)(C)C)nc2c(-c3ccc(Cl)cc3)cnn12 | 3.22
Cc1cc(-c2ccccc2)n2ncc(-c3ccccc3)c2n1 | 7.91
O=C(COc1ccccc1)N1c2ccccc2Sc2ccccc21 | -4.38

SMILES | inhibition [%]
O=C(O)c1ccccc1SCC(=O)N1CCOCC1 | 7.09
CCOc1cccc2sc(Cl)nc12 | -8.06
CN=C(SCc1ccccc1)c1c(O)n(C)c(=O)n(C)c1=O | -0.87
C=CCN=C(SCC(=O)c1ccc(Cl)cc1)c1c(O)n(C)c(=O)n(C)c1=O | 1.31
CSC(=Nc1ccccc1)c1c(O)n(C)c(=O)n(C)c1=O | -1.82
CN=C(SCc1cc2c(cc1Cl)OCO2)c1c(O)n(C)c(=O)n(C)c1=O | -0.46
CCNC(=O)CC1S/C(=N/N=C(\C)c2ccccc2)NC1=O (configuration not stated) | 2.78
O=C(CNC(=O)c1cccs1)c1ccc(F)cc1 | 4.53
CCN(CC)S(=O)(=O)c1ccc(C(=O)OCC(=O)Nc2sc3c(c2C#N)CCCCC3)cc1 | 6.83
COc1ccc(-c2cc(-c3ccccc3)[n+](C)c(-c3ccccc3)c2)cc1 | 2.49
COc1ccc(-c2ccc(OC)cc2)cc1 | -6.18
CC(=O)Nc1cccc(C(=O)/C=C/c2ccc[nH]2)c1 | -13.8
CC(=O)Nc1cccc(C(=O)/C=C/c2ccc(N(C)C)cc2)c1 | 8.2
CCC(=O)Nc1cccc(C(=O)/C=C/c2cccs2)c1 | 31.2
CCC(=O)Nc1cccc(C(=O)c2ccccc2)c1 | 25.8
CC(=O)Nc1cccc(C(=O)/C=C/c2ccc(F)cc2)c1 | 16.5
CC(=O)Nc1cccc(C(=O)/C=C/c2ccc(/C=C/C(=O)c3cccc(NC(C)=O)c3)cc2)c1 | 2.15
CC(C)CN1C(=O)C(NC(=O)C2CC2)(C(F)(F)F)C2=C1CC(C)(C)CC2=O (configuration not stated) | -4.55
COc1ccc(-n2c(SCC(=O)N/N=C/c3ccccc3OCC(=O)O)nc3ccccc3c2=O)cc1 | -3.87
COc1ccc(-c2cc(C(=O)OCC(=O)N(C)C)c3ccccc3n2)cc1 | -8.2
N#CCCN/N=C(\Cc1nc2ccccc2[nH]1)c1ccccc1 | -0.45
COc1cc(C(C)=O)ccc1COc1ccc(C(=O)OCC(=O)NC2CCS(=O)(=O)C2)cc1OC (configuration not stated) | 1.52
O=C(O)CCn1cc(/C=C\C(=O)c2ccc(Cl)cc2)c(-c2cccc(Br)c2)n1 | -1.2

Reference: PubChem BioAssay AID1626 (SRMLSC, 2009)
